Most compounds without a hit are left out; they make up all but 2.8% or so of the library.
pPAFAH FP inh – inhibitors of human plasma PAF acetylhydrolase (pPAFAH); inhibition, % at 3.39 µM; Q13093; 330,000 compounds, 1.5% hits; AID 463082; recombinant pPAFAH, FP-rhodamine probe fluorescence polarization;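 active means inhibition above the mean inhibition across the screen plus 3 SD, cut at about 25% in these data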;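 further: inhibitors block binding of the rhodamine activity-based probe so polarization drops; 0% = enzyme with DMSO and 100% = wells lacking pPAFAH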
PAFAH1B3 inh – blocks human PAF acetylhydrolase 1B catalytic subunit 3 | Q15102 | inhibition, % at 3.39 µM | AID 492972 | recombinant PAFAH1B3, FP-rhodamine probe, fluorescence polarization | 340,000 compounds, 0.28% hits;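 active means inhibition above the screen-wide average of all tested compounds plus 3 SD, cut at about 25% in these data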;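 further: 0% = enzyme with DMSO only and 100% = wells lacking PAFAH1B3 protein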
Target sequence (Q15102 whole entry, looked up): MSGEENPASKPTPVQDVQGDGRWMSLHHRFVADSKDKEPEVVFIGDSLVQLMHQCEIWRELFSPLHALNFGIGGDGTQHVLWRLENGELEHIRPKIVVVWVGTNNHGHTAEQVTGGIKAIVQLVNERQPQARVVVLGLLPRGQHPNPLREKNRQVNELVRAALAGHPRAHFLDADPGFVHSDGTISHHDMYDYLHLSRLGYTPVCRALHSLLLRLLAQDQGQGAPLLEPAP
PME-1 primary – PME-1 (human) inhibition; 320,000 compounds, 0.53% hits; Q9Y570; recombinant PME-1, FP-Rh probe fluorescence polarization; inhibition, % at 5.9 µM;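 active means inhibition above the campaign mean of all compounds plus 3 SD, cut at about 26% in these data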;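 further: competitive labeling of PME-1 active site by serine hydrolase directed probe; 0% = PME-1 with DMSO and 100% = wells lacking PME-1 enzyme; inhibitors block probe labeling so polarization falls and inhibition rises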
PAFAH2 inh – PAFAH2 (human) inhibition. inhibition, % at 3.39 µM. recombinant PAFAH2, FP-rhodamine activity probe, fluorescence polarization. 340,000 compounds, 0.99% hits. AID 492956;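 active means inhibition above the mean over all tested compounds plus 3 SD, cut at about 30% in these data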;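 further: inhibitors block probe labeling of enzyme so polarization drops; 0% = enzyme with DMSO and 100% = wells lacking PAFAH2 protein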
Fam108B counter – Fam108B inhibition, counter-screen for RBBP9 inhibitors; recombinant Fam108B, FP-Rh probe fluorescence polarization; inhibition, % at 9.51 µM; 300,000 compounds, 0.33% hits;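 active means inhibition above the screen mean inhibition plus 3 SD, computed separately per campaign, cut at about 18% in these data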;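 further: inhibitors lower polarization as less probe binds the enzyme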
PAFAH1B2 inh – PAFAH1B2 (human) inhibition; recombinant PAFAH1B2, FP-rhodamine activity probe, fluorescence polarization; 340,000 compounds, 1.2% hits; P68402; inhibition, % at 3.39 µM;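 active means inhibition above the mean of all tested compounds plus 3 SD, cut at about 24% in these data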;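 further: 0% = enzyme with DMSO and 100% = wells lacking PAFAH1B2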
Target sequence (P68402 whole entry, looked up): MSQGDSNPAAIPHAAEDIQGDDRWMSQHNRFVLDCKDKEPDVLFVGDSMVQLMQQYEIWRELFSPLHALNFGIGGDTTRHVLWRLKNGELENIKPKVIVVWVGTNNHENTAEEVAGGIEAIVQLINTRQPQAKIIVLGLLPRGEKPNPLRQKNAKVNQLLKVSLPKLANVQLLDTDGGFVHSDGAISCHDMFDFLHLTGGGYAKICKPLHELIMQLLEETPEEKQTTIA
pPAFAH FP conf – pPAFAH (human) inhibition, confirmed; 2,300 compounds, 72% hits; shares compounds with pPAFAH FP inh; inhibition, % at 3.39 µM; recombinant pPAFAH, FP-Rh probe fluorescence polarization;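 active means mean inhibition of the triplicate above the hit cutoff set for the earlier primary screen, cut at about 25% in these data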;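 further: 0% = enzyme with DMSO and 100% = wells lacking pPAFAH enzyme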
Numbers without * were called inactive; · = no result given.

SMILES | pPAFAH FP inh | PAFAH1B3 inh | PME-1 primary | PAFAH2 inh | Fam108B counter | PAFAH1B2 inh | pPAFAH FP conf
COc1ccccc1/C=c1\sc2nc(-c3ccccc3OC)nn2c1=O | 7 | -7 | 0 | -18 | -12 | -4 | ·
CC(C)NC(=S)N(CCc1ccncc1)C(C)C | 5 | 11 | -1 | -4 | -3 | 8 | ·
CC(OC(=O)c1ccc(NC(=O)CC#N)cc1)C(=O)Nc1nc(-c2ccccc2)cs1 (configuration not stated) | 53* | -42 | -21 | -55 | -12 | -26 | -18
Cc1ccc(S(=O)(=O)/N=C2\C=C(Nc3ccc(O)cc3)C(=O)c3ccccc32)cc1 | 38* | 61* | · | 35* | · | 27* | 33*
O=C(O)c1cc(O)c2c(c1)C(=O)c1cccc(O)c1C2=O | 36* | 13 | 5 | 34* | 12 | 14 | 15
O=C(Oc1ccnc2cc(Cl)ccc12)N1CCOCC1 | 40* | -1 | -1 | 29 | 1 | -3 | 37*
Cc1ccc(S(=O)(=O)N2CC(O)CC2C(=O)OCC(=O)Nc2ccc([N+](=O)[O-])cc2C(F)(F)F)cc1C (configuration not stated) | 1 | 1 | · | 0 | · | 3 | ·
O=S1(=O)CCC(=Nc2ccc(Cl)cc2)c2ccsc21 | 3 | 10 | 6 | 6 | 0 | 2 | ·
NS(=O)(=O)c1ccc(CNC(=O)Cc2cccs2)cc1 | 35* | 6 | 1 | 10 | 1 | -2 | 7
O=C(O)c1ccc(N=Nc2c(O)ccc3ncccc23)cc1 | 39* | 33* | -10 | 6 | 17 | 14 | 56*
Cc1[nH]n(C(N)=S)c(=O)c1N=Nc1cccc([N+](=O)[O-])c1C | 14 | -2 | 7 | -4 | 5 | -1 | ·
O=C(O)c1ccc(-c2ccc(/C=N/Nc3ccc([N+](=O)[O-])cc3)o2)cc1 | 47* | 10 | 47* | 10 | 14 | 6 | 38*
Cc1ccc(C)c(N2CCN(C(=O)Cc3c(C(=O)O)[nH]c4ccc(Cl)cc34)CC2)c1 | 8 | 3 | -4 | 1 | 1 | 4 | ·
CC(=C\c1ccccc1)/C=C1/SC(=S)N(C(C(=O)O)C(C)C)C1=O (configuration not stated) | · | -4 | · | 1 | · | 5 | ·
COC(=O)Nc1sc2c(c1C(N)=O)CCC(C)C2 (configuration not stated) | -6 | 1 | 3 | -6 | -7 | 1 | ·
COCc1cc(=O)n2[nH]c(-c3ccco3)cc2n1 | 2 | 4 | -5 | 5 | 0 | 5 | ·
CCn1c(NC(=O)c2cccc(Cn3cc(Cl)cn3)c2)nc2ccccc21 | 65* | 4 | 1 | 0 | -2 | 3 | 65*
Cc1nnc(NC(=O)C2COc3ccccc3O2)s1 (configuration not stated) | 2 | -1 | 2 | -11 | 2 | -3 | ·
Cc1ccc(S(=O)(=O)N2CCN(C(=O)COC(=O)c3ccccn3)CC2)c(C)c1 | 44* | 4 | 7 | 4 | 6 | 3 | 0
COc1ccc(CCNC(=S)N2CCN(S(=O)(=O)c3ccccc3)CC2)cc1 | 3 | 4 | 12 | -1 | 5 | 2 | ·
Cc1cc(-c2ccccc2C(=O)O)on1 | 0 | -1 | 0 | -7 | 1 | -3 | ·
Cc1oc2c(O)c(O)ccc2c(=O)c1-c1cnn(-c2ccccc2)c1 | 51* | 6 | 3 | 33* | 4 | 1 | 60*
Cc1ccc(NC2=C/C(=N/S(=O)(=O)c3cccs3)c3ccccc3C2=O)cc1 | 53* | 45* | 4 | 4 | 8 | 1 | 65*
O=C(N=Nc1c(O)[nH]c2ccc([N+](=O)[O-])cc12)c1ccccc1Cl | 2 | 4 | -4 | 12 | -2 | 6 | ·
Nc1cc(C(=O)OCC(=O)NC(c2ccccc2)c2ccccc2)ccc1Cl | 0 | 4 | -7 | -3 | -6 | 6 | ·
SMILES | pPAFAH FP inh | PAFAH1B3 inh | PME-1 primary | PAFAH2 inh | Fam108B counter | PAFAH1B2 inh | pPAFAH FP conf
OCCOCCNc1ncnc2c1c(-c1ccccc1)cn2-c1ccccc1 | 35* | 6 | 8 | 1 | 1 | 3 | 22
Cc1cccc(Cc2cnc(N3C(=N)SC(C)C3=O)s2)c1 (configuration not stated) | 43* | 6 | 3 | 2 | 1 | 8 | 33*
CCOC(=O)C1(C)C=C(Nc2ccc(O)cc2)C(=O)N1c1ccc(O)cc1 (configuration not stated) | 70* | 8 | 13 | 7 | 2 | 2 | 2
CCCCOc1ccc(Nc2cc(Cl)ccc2C(=O)O)cn1 | 57* | 12 | -13 | 9 | -12 | 6 | 41*
CCCOc1ccc(C(C)=O)cc1CSc1nc(O)cc(=O)[nH]1 | 35* | 3 | 0 | 6 | 2 | 3 | 11
CCc1noc(C)c1C(=O)Nc1cc(S(=O)(=O)N2CCOCC2)ccc1OCC(F)(F)F | -4 | 0 | 4 | 6 | 1 | 2 | ·
O=C(NCc1ccco1)c1cccc(S(=O)(=O)N2CCCC2)c1 | · | 16 | · | 5 | · | -1 | ·
Cn1c(=O)c2sccc2n2c(CCCC(=O)NCc3cccnc3)nnc12 | 1 | 6 | -6 | 1 | -1 | 2 | ·
CCC(=O)Nc1c(C#N)c2nc3ccccc3nc2n1C1CCCCC1 | 4 | 1 | 4 | -1 | 2 | -1 | ·
O=C1C(=Cc2ccc(Br)o2)C(=O)c2ccccc21 | 50* | 18 | -7 | 71* | 55* | 9 | 66*
O=c1cc2oc3cc(O)c(O)cc3c(-c3ccccc3[N+](=O)[O-])c-2cc1O | 88* | 13 | -3 | 57* | 9 | 17 | 83*
COc1ccc(/C(C)=N/NC(=O)CNC(=O)CCc2ccccc2)c(OC)c1 | 4 | -1 | -1 | -1 | -3 | 3 | ·
COc1cccc(=O)c2c(C)n(CC(=O)c3ccccc3)c(C)c12 | 38* | 7 | 4 | 8 | -1 | 2 | 16
CC(=O)N1CCC(C(=O)Nc2ccc(S(=O)(=O)N3CCCC(C)C3)cc2)CC1 (configuration not stated) | · | 7 | · | -3 | · | 4 | ·
c1coc(-c2nc3ccccc3nc2-c2ccco2)c1 | 44* | 26* | 8 | 40* | 15 | 23 | 11
Cc1ccccc1Oc1ccc(-c2nc(N)nc(N)n2)cc1 | 39* | -1 | -2 | 3 | 1 | 1 | 22

Screening data as filed in PubChem.
